Measurements as given in PubChem BioAssay (NCATS).
Results filed as inconclusive are left out. A number with no mark means an inactive call. Activity calls are given as the source filed them. Calls follow the shape of the dose curve; as a rule, active = well fitted activation curve with a large enough effect; inconclusive = small, poorly fitted or top-dose-only effect; inactive = flat fitted curve, though single readings scatter.
Potency is read from the fitted curve at half-maximal effect.

Test: Primary redox qHTS assay for identification of artifact compounds. (AID 1845223)
Details: Amplex Red/HRP redox cycling with DTT, fluorescence; series mostly up to 53.8 µM; redox activity (% of DA3003): at the top concentration
Source text: PI: Alexander Tropsha Ph.D.
UNC Eshelman School of Pharmacy
University of North Carolina, Chapel Hill, North Carolina
Hits from high-throughput screening (HTS) of chemical libraries are often false positives due to their interference with the assay detection technology. In response to this problem, we generated the largest publicly available library of chemical liabilities and developed a free webtool to predict HTS artifacts, both of which are described herein. More specifically, we generated, curated, and integrated HTS datasets for thiol reactivity, redox activity, and luciferase (firefly and nano) activity. Using these curated datasets, we developed and validated several Quantitative Structure-Interference Relationship (QSIR) models to predict nuisance behavior. […] These models were employed for virtual profiling of the National Center for Advancing Translational Science's (NCATS) in-house library, and 256 compounds for each assay were selected for the experimental validation of nuisance behavior. The BA for these external predictions ranged from 58 to 78% for compounds within the applicability domains of the models. […] The models developed in this study, along with aggregation models previously developed by our group (SCAM Detective) were implemented in "Liability Predictor," an online tool which may be used as part of chemical library design or for triaging HTS hits. Both the models and the curated datasets are publicly available at https://liability.mml.unc.edu/.
SEQUENCE No. (e.g., 1, 2, 3, etc.); […] (e.g., Cells, Incubation, Reagent, etc.); VALUE; DESCRIPTION.
1; Reagent; 3 uL; Amplex Red and HRP mixture.
2; Compounds and control; 16 nL; Kalypsis pin tool (Wako USA) equipped with a 1536-well pin head. […]
6; Detection; Fluorescence, ViewLux microplate reader, 525 nm excitation, 598 nm emission.
NOTES (numbers refer to Sequence numbers above)
1. 3 uL of a mixture containing Amplex Red (25 uM final concentration) and horseradish peroxidase (HRP; 250 mU/mL final concentration) in assay buffer (HBSS) was dispensed into all wells of a 1536-well assay plate (solid-bottom black plate; Greiner Bio One, Monroe, NC).
2. A Wako Pin-tool (Wako Automation, Richmond, VA) was used to transfer 16 nL of compounds (consisting of 7-plates in qHTS format, final concentration range 18.3 nM to 114 uM) or control DA3003 (final concentration range 1.22 nM to 40 uM).
3. 15 min. incubation at room temperature protected from light.
4. 1 uL of DTT (prepared fresh; final concentration 250 uM) was dispensed for a final assay volume of 4 uL.
5. Plates were centrifuged (121xg, 15 seconds) and incubated for 30 minutes at room temperature protected from light.
6. Samples were read for fluorescence (Ex/Em = 525(20)/598(25) nm) on a ViewLux CCD imager (PerkinElmer). Data were normalized to DMSO (0% activity) and DA3003 (10 uM final concentration; 100% activity) and the resulting percent inhibition data were fitted to a 4-parameter Hill equation using NCATS in-house software.
In the case of `C=C(C)[C@@H]1CC[C@]2(C(=O)O)CC[C@]3(C(=O)O)[C@H](CCC4[C@@]5(C)CCC(=O)C(C)(C)C5CC[C@]43C)C12` (stereo not given in full), the “redox activity (% of DA3003)” value was -2.64% [at 25.6 µM]. For `C=C1CCCC2(C)CCC(C(C)(C)OC3OC(C)C(O)C(O)C3OC(=O)/C(C)=C\C)CC12` (stereo not given), the “redox activity (% of DA3003)” value was -7.23% [at 25.6 µM]. In the case of `O=C(Nc1nnc(-c2ccc3c(c2)OCCO3)o1)C1CCCCC1`, the “redox activity (% of DA3003)” value was -0.647%. In the case of `O=S(=O)(c1ccc(Cl)cc1)N1CCN(c2ccnc3cc(Cl)ccc23)CC1`, the “redox activity (% of DA3003)” value was -3.44%. With `Cc1c(OCc2cccc(-c3ccc(C(=O)O)cc3)c2)cc2c(c1C)C(=O)C(C1CCCC1)C2` (stereo not given) the “redox activity (% of DA3003)” value was -5.85%. With `Cc1c(F)ccc(C(=O)Nc2cc([N+](=O)[O-])ccc2N2CCN(C)CC2)c1Cl` the “redox activity (% of DA3003)” value was -9.91%. In the case of `CC1(C)CCCC2(C)C1C(OC(=O)/C=C/C=C/C=O)C=C1COC(=O)C12O` (stereo not given), the “redox activity (% of DA3003)” value was 1.74% [at 25.6 µM]. For `CO[C@@H]1[C@H](O)CCC2(CO2)[C@H]1[C@@]1(C)O[C@@H]1CC=C(C)C` (stereo not given in full), the “redox activity (% of DA3003)” value was 9.16%. In the case of `CC(=O)OC(C)(C)/C=C/C(=O)C(C)(O)C1C(O)CC2(C)C3CC=C(C(C)(C)C(=O)O)C(CC(=O)O)C3(C)C(=O)CC12C` (stereo not given), the “redox activity (% of DA3003)” value was 11.4% [at 25.6 µM]. For `C=CC(=O)N1CCCN(c2cc(NCCC(=O)O)nc(-c3ccccn3)n2)CC1`, the “redox activity (% of DA3003)” value was 2.4%. In the case of `CC(C)NC(=O)N1CC[C@H](N=C2Nc3cc(F)ccc3N(CC(F)F)c3ccc(Cl)cc32)C1`, the redox activity (% of DA3003) was 12.5% [at 11.5 µM]. In the case of `COC1C(O)C(OC2CCC3(C)C(CCC45CCC6C7(COC(=O)C7)OC4(O)C6(C)CCC35)C2)OC(C)C1OC1OC(CO)C(OC2OC(CO)C(O)C(O)C2O)C(O)C1O` (stereo not given), the redox activity (% of DA3003) was 3.19% [at 11.5 µM]. For `Cc1cc2c(N3CCCC3)nc(N3CCCC3)nc2n1C`, the Potency was 0.844 µM (active). With `Cc1[nH]c2ccc(F)cc2c1-c1nc2c3cccnc3c3ncccc3c2[nH]1` the “redox activity (% of DA3003)” value was -5.36%. In the case of `CNc1cccc(CCOc2ccc3c(c2)CN(CC(F)(F)F)C(=O)[C@H](CC(=O)O)C3)n1`, the “redox activity (% of DA3003)” value was 17%. With `O=C(Nc1cc(C(F)(F)F)cc(C(F)(F)F)c1)c1cnc(Cl)nc1C(F)(F)F` the “redox activity (% of DA3003)” value was -0.248%. With `COC(CCc1ccc(O)cc1)CC(=O)CCc1ccc(O)cc1` (stereo not given) the “redox activity (% of DA3003)” value was -5.41%. For `COc1cccc(-c2cn(-c3ccc(CCN4CCC(O)CC4)cc3)c3ncnc(N)c23)c1`, the “redox activity (% of DA3003)” value was -0.312%. In the case of `CNC(=O)COC(=O)N1CCC(CCc2ccc(Cl)cc2)CC1`, the “redox activity (% of DA3003)” value was -6.27%. For `C=C[C@](C)(O)CC[C@H]1C(C)=CC(=O)[C@H]2C(C)(C)CCC[C@]12C`, the “redox activity (% of DA3003)” value was 12.9%. In the case of `Cn1cc(-c2ccc3c(c2)CCN3C(=O)Cc2cccc(C(F)(F)F)c2)c2c(N)ncnc21`, the “redox activity (% of DA3003)” value was -3.68%. With `CC(C)c1cc2c(N3CCN(C4=NCC(C)(C)S4)CC3)ncnc2s1` the “redox activity (% of DA3003)” value was 2.01%. In the case of `O=c1cc(N2CCN(c3cccc(C(F)(F)F)c3)CC2)[nH]c(=O)n1C1CCCCC1`, the “redox activity (% of DA3003)” value was 6.64%. For `Cn1nc(C(C)(C)C)cc1C(=O)N[C@@H](Cc1cccc(Cl)c1)C(=O)NCC#N`, the “redox activity (% of DA3003)” value was 4.66%. With `Cc1sc2c(c1C)C(c1ccc(Cl)cc1)=N[C@@H](CC(=O)Nc1ccc(OCCOCCOCCOCCNc3cccc4c3C(=O)N(C3CCC(=O)NC3=O)C4=O)cc1)c1nnc(C)n1-2` (stereo not given in full) the “redox activity (% of DA3003)” value was 4.32% [at 25.6 µM]. With `C=C(C(=O)OC)[C@@H]1CC=C2C=CC(=O)[C@H](C)[C@@]2(C)C1` the “redox activity (% of DA3003)” value was 0.418%. With `O=C(NCCO)c1cccc(-c2cc(Nc3ccc(OC(F)(F)F)cc3)ncn2)c1` the “redox activity (% of DA3003)” value was 18.8%. In the case of `O=C(N[C@H](Cc1cscn1)C(=O)N[C@@H](CC1CCCCC1)[C@@H](O)[C@@H](O)C1CC1)c1nc2ccccc2[nH]1`, the “redox activity (% of DA3003)” value was 11.7%. For `C/C=C(\C)C(=O)OC1C=C(C)CC(OC(=O)c2ccc(O)cc2)C2C1(C)CCC2(O)C(C)C` (stereo not given), the “redox activity (% of DA3003)” value was 19.1% [at 25.6 µM]. In the case of `Nc1nc(O)c(C2=C3C(=Nc4ccccc43)C(=O)NCC2)[nH]1`, the “redox activity (% of DA3003)” value was -8.93%. With `C=CC(C)(O)CC[C@@H]1[C@@]2(C)CCCC(C)(C)C2CC[C@@]1(C)O` (stereo not given in full) the “redox activity (% of DA3003)” value was 5.55%. With `CCn1c2ccccc2c2cc(Nc3ccnc(NCCCN4CCOCC4)n3)ccc21` the “redox activity (% of DA3003)” value was 12.2%. For `CCC(C)CNCC(=O)N1CCC2SC=CC2C1COc1cccc(C)c1` (stereo not given), the “redox activity (% of DA3003)” value was 0.658%. With `CC1(CO)CC2C(O)C3=C(CC(C)(O)C2C1)C(=O)OC3` (stereo not given) the “redox activity (% of DA3003)” value was -17.9%. In the case of `C=C1C(=O)O[C@@H]2C[C@@]3(C)CCCC(=C)[C@]3(O)C[C@H]12`, the “redox activity (% of DA3003)” value was -8.17%. With `C=C1[C@H]2CC[C@H](C(=O)O)[C@@]23CC[C@H](C3)C1(C)C` the “redox activity (% of DA3003)” value was -7%. For `CNC(C)C(=O)NC(C(=O)N1CCCC1C(=O)Nc1snnc1-c1ccccc1)C1CCCCC1` (stereo not given), the “redox activity (% of DA3003)” value was 15.3%. With `O=C(N[C@H]1CCC[C@H](CO)C1)C1CCN(c2nc3cc(Cl)c(-c4ccc(Cl)cc4)cc3o2)CC1` the “redox activity (% of DA3003)” value was 1.43%. With `C=C1C(=O)O[C@@H]2C3=C(C)CCC[C@]3(C)CC[C@@]12O` the “redox activity (% of DA3003)” value was 14.4%. In the case of `C/C=C/C1=CC2=C(CO1)C(=O)C(C)(OC(=O)c1c(C)cc(O)cc1OC)C(O)C2` (stereo not given), the “redox activity (% of DA3003)” value was 6.21%.
